Data: PubChem BioAssay AID615 (Sanford-Burnham Center for Chemical Genomics, 2007)
The campaign covered roughly 21,000 compounds. Fewer than 10 were called active.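 How the source made its calls: active means inhibition above 50% at the 20 µM single-dose screen; inactive means the rest.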 These entries were drawn from the full list.

Each compound was assayed against Alkaline phosphatase, tissue-nonspecific isozyme (Homo sapiens) (UniProt P05186) (assay: blockers of alkaline phosphatase TNAP catalysis – biochemical, colorimetric, p-nitrophenol readout, primary screen (AID 615;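 further: 0% = DMSO only wells and 100% = 1 mM levamisole wells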)). Settings: purified TNAP, pNPP hydrolysis, absorbance 405 nm; at 20 µM; stronger effect = higher value.
Chain of Alkaline phosphatase, tissue-nonspecific isozyme (Homo sapiens) (P05186 whole entry, looked up): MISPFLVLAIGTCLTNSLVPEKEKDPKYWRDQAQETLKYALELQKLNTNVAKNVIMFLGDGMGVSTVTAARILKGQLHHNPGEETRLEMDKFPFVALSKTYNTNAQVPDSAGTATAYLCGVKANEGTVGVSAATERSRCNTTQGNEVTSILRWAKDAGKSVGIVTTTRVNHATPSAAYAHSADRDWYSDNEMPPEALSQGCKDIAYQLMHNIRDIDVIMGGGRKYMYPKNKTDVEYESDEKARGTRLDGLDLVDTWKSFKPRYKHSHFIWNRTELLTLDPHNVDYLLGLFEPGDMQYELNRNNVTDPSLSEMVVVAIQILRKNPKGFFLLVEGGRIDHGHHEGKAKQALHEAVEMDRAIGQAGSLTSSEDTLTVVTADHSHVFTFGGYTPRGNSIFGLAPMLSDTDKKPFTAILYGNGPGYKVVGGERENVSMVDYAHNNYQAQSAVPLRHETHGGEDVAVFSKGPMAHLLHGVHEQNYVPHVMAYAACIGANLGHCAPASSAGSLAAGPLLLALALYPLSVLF

inhibition, inactive:
CCOc1cccc(NC(=O)C2CCCN(S(=O)(=O)c3ccc(OC)cc3)C2)c1 (centres undefined) -1.6%, O=c1[nH]c(=O)n(Cc2ccco2)c2c1C(C(F)(F)F)(C(F)(F)F)N=C(c1ccco1)N2 1.6%, CCN(CC)C(=O)CSc1nnc(-c2ccc(S(=O)(=O)NCc3ccccc3Cl)cc2)o1 3.4%, CCN(CC)CCN1C(=O)C(=O)/C(=C(/O)c2ccc(OC)c(OC)c2)C1c1ccccn1 (centres undefined) -8.8%, CCCOC(=O)C1=C(C)NC2=C(C(=O)C(C(=O)OC)C(C)C2)C1c1ccc(N(C)C)cc1 (centres undefined) 6.3%, COC(=O)c1cccc(NC(=O)CN2CCC(NC(=O)c3cc(OC)c(OC)c(OC)c3)CC2)c1 4.5%, Cn1nnnc1SCC(=O)N1CCN(Cc2ccccc2)CC1 3.1%, CCn1c(Cc2ccccc2)nnc1SCc1nc2ccccc2c(=O)[nH]1 2.9%, c1ccc(-n2ncc3c(N4CCCC4)ncnc32)cc1 4.2%, CC1(C)C2CCC1(C)C(OC(=O)CCn1ccnc1)C2 (centres undefined) 3.3%, Cc1cc(NC(=O)CCC(=O)N(c2cccc(F)c2)C(C(=O)NC2CCCC2)c2ccncc2)no1 (centres undefined) 2.9%, CCn1c(SCC(=O)c2ccc(Cl)s2)nnc1-c1cccs1 3.7%, COc1ccc2[nH]c3ccc(OC)cc3c2c1 6.8%, O=C(NCCN1CCOCC1)c1c(F)c(F)c(F)c(F)c1F -0.8%, CCOC(=O)c1ccc(N2C(=O)CC(Sc3nc(O)c(CC)c(=O)[nH]3)C2=O)cc1 (centres undefined) -2.3%, CC(C)c1nc(N2CCOCC2)c(C#N)c2c1COC(C)(C)C2 -4.2%, Cc1ccc2c(c1)c1ncn(CCC3=CCCCC3)c(=O)c1n2C 1.2%, CC1(C)CC(=O)C2=C(C1)NCN(CCCN1CCOCC1)C2 3%, c1ccc2c(NCC3CCCO3)nc(-c3ccncc3)nc2c1 (centres undefined) 3.1%, Cc1ccn2cc(C(=O)NC3CCN(Cc4ccccc4)CC3)nc2c1 -6.8%, CCC(C)(C)n1nnnc1C(c1cccs1)N1CCN(Cc2ccccc2)CC1 (centres undefined) -10%, COc1ccc(NC(=O)CSc2nnc(-c3cccs3)n2Cc2ccco2)cc1OC 3.1%, N#CNC1=NCN(CCc2ccccc2)CN1 4.9%, C=CCN1C(=O)C(O)(CC(=O)c2ccc(Cl)cc2)c2ccccc21 (centres undefined) 5.4%, CCc1ccc(-c2nnn(Cc3nc4ccccc4s3)n2)cc1 3%, O=C1[C@@H]2C(Cc3ccc(O)cc3)NC3(C(=O)Nc4ccc(F)cc43)[C@@H]2C(=O)N1c1ccc(F)cc1 (some centres undefined) 1.7%, COC(=O)c1ccccc1NC(=O)CN(Cc1ccccc1)S(C)(=O)=O 6%, CCCc1nc2ccccc2c(C(=O)OCc2nnc(-c3cc(OC)c(OC)c(OC)c3)o2)c1CC 1.2%, CCOC(=O)c1cc2occc2n1CC(=O)NC1CCC(C)CC1 (centres undefined) 5.1%, CCOc1cccc(=O)c2c(C)n(CC3CCCO3)c(C)c12 (centres undefined) -12.4%, O=C(NC1CC2CCCC(C1)N2C(=O)N1CCCCC1)C1CCCCC1 (centres undefined) 4.8%, CCOC(=O)C1C(=O)NC(N2CCN(c3ccccc3)CC2)=NC1c1ccco1 (centres undefined) 2.1%, CCN(Cc1cc2cc(C)ccc2[nH]c1=O)S(=O)(=O)c1ccccc1 6.4%, O=C(NCCCCO)C(F)(F)C(F)(F)C(F)(F)C(=O)NCCCCO 4.2%, Cc1cc(N2C(=O)C(=O)/C(=C(/O)c3ccccc3)C2c2cccc(Br)c2)no1 (centres undefined) 0.9%, CN(c1nc2ccccc2n2c(-c3ccco3)nnc12)S(=O)(=O)c1ccccc1 4.7%, CC(=O)c1cccc(NC(=O)N2CCCC2C(=O)NCCC(C)C)c1 (centres undefined) 7.2%, Cc1ccc(F)cc1NC(=O)c1cccc(N(C)C)c1 5%, CC1=C2C(=O)OC(c3ccoc3)C2(C)CCC1 (centres undefined) 0%, CCOC(=O)CSc1nnc(-c2ccco2)n1C 3%, Cc1ccc(C(=O)OCC(=O)NCc2ccc3c(c2)OCO3)s1 3.6%, Cc1ccc(S(=O)(=O)N2CCC(C(=O)OCC(=O)N3CC(=O)Nc4ccccc43)CC2)cc1 5.7%, CCCCCNC(=O)Cc1ccc(OC)cc1 2.1%, Cc1nc(NCc2ccccc2)c(C(N)=O)c2c1COC(C)(C)C2 3%, CC(=O)N(Cc1cccs1)C1CCOC(C)(C)C1 (centres undefined) 2.9%, CSc1nc(O)c(Cc2ccccc2)c(=O)[nH]1 0.9%, CC(C)C(NC(=O)c1cccc(S(=O)(=O)N2CCOCC2)c1)C(=O)NCCc1ccccn1 (centres undefined) 4.3%, CSCCC1NC2(C(=O)Nc3ccc(Cl)cc32)[C@@H]2C(=O)N(C3CCCC3)C(=O)[C@H]12 (some centres undefined) 7.3%, Cc1cnc(NC(=O)CSc2nnc(-c3ccc(Cl)cc3Cl)n2N)s1 -1.5%, COc1ccc(-c2c3c(=O)n(C)c(=O)n(C)c3cn2NC(C)=O)cc1 3.2%, CCSC1=C(C#N)C(=O)n2c1cc1c2CCCC1 1.7%, Cc1cc(C(=O)N2CCN(c3ccccn3)CC2)c(C)o1 6%, COc1cccc(-c2nnc(N(C)C(=O)c3ccno3)s2)c1 2.3%, CC(=O)N1CSCC1C(=O)O (centres undefined) 8.6%, COc1ccc(O)c(C=Nc2cc(C)on2)c1 5.7%, O=C1CSC(=O)N1CCOCCN1C(=O)CSC1=O 4.8%, COc1ccc(C2CC(c3ccc(C)cc3)Nc3nc(N)nn32)cc1 (centres undefined) 3.3%, CC1(C)CC(=O)C(C2=NC(C)(C)Cc3ccccc32)=C(O)C1 -1%, CCn1c(SCC(=O)NCc2ccco2)nnc1-c1ccc(N)cc1 0.2%, CCOc1cc(C)c(Cl)cc1S(=O)(=O)n1nnc2ccccc21 3.6%, CC1CCCN(C(=O)Cn2c(=O)oc3ccccc32)C1 (centres undefined) 3.7%, O=C(Nc1c(Cl)cccc1Cl)C1CCC1 3.6%, Cc1cc(C)nc(SCc2ccccc2C#N)n1 1.7%, COc1ccccc1Nc1ncc(C(C)=O)c(C)n1 1.9%, O=C(O)CN(Cc1ccco1)S(=O)(=O)c1ccccc1 0%, CCC(=O)Nc1ccc(C(=O)Nc2ccc3c(c2)C(=O)N(CC2CCCO2)C3=O)cc1 (centres undefined) 3.2%, CCCc1cc(=O)n2[nH]c(SCc3ccccc3)nc2n1 4.4%, N#Cc1nc(-c2ccc(OCc3ccccc3)cc2)oc1NCCCN1CCOCC1 4%, O=S(=O)(NCc1cccnc1)c1ccc(Br)s1 2.9%, Cc1ccc(C(=O)N2CCN(C3CCCCC3)CC2)s1 2.5%, COC(=O)c1cc(NC(=O)CN2CCC(C(N)=O)(N3CCCCC3)CC2)cc(C(=O)OC)c1 -6.8%, COc1cccc(NC(=O)c2ccccc2SC)c1 0.3%, COC(=O)c1ccc2c(c1)S(=O)(=O)NC(=NCCCN1CCOCC1)S2 3.7%, O=C(c1ccco1)N(Cc1nc2ccccc2c(=O)[nH]1)C1CCCC1 -5.2%, Cc1ccccc1OCCC(=O)Nc1c(C)n(C)n(-c2ccccc2)c1=O 0%, Cc1cc(C)c(C(=O)CN2C(=O)CCC2=O)cc1C 5%, O=S(=O)(c1ccccc1)N(CC(O)CN1CCCCC1)c1ccccc1 (centres undefined) -1.4%, COC(=O)c1ccccc1NC(=O)c1ccccc1NS(C)(=O)=O 8.2%, COC(=O)c1cc(Cl)c(NC(=O)c2ccco2)cc1OC -4.4%, COc1cc(OC)cc(C(=O)Nc2ncc3c(n2)CC(C)(C)CC3=O)c1 3.1%, CC1CCCCC1NC(=O)CSc1nnc(N)s1 (centres undefined) 0%, COc1ccc(CNC(=O)c2cc3c(=O)n4ccccc4nc3n(CC3CCCO3)c2=N)cc1 (centres undefined) 0.4%, COc1c(F)c(F)c(-c2csc(N)n2)c(F)c1F 1%, COC(=O)c1cccc(NC(=O)CSc2nc(C)cc(=O)[nH]2)c1 6.2%, CC(NCCO)C(=O)C12CC3CC(CC(C3)C1)C2 (centres undefined) 6.7%, CCn1nc(NC(=O)c2ccco2)c2cc3ccc(C)cc3nc21 4.2%, COc1ccc(CNC2CCCCC2)cc1 3.7%, CC(C)[C@H](NC(=O)Nc1ccc(S(N)(=O)=O)cc1)C(=O)O 4.9%, O=S(=O)(NCc1ccc2c(c1)OCO2)c1cccc2nsnc12 5.8%, Cc1ccc(S(=O)(=O)N2CCOCC2)cc1C(=O)NCc1ccc(F)cc1 0%, O=C(NCC1CCCO1)C(C(=O)c1ccccc1)n1cc(Cl)ccc1=O (centres undefined) 6.1%, Cc1nnc(N(Cc2ccco2)C(=O)c2ccno2)s1 1.8%, O=C(Nc1ccc2c(c1)OCCO2)c1ccncc1 3.7%, CCOC(=O)c1sc(/N=C/Nc2nc(C)c(C(=O)OCC)s2)nc1C 0%, COc1ccc(N(Cc2cc3cc(OC)ccc3[nH]c2=O)S(C)(=O)=O)cc1 2.6%, O=C(CSc1ncccn1)NCCc1ccccc1 1.9%, CC12CCC(C(=O)N(CCC#N)CCC#N)(CC1=O)C2(C)C (centres undefined) 5.5%, CNC(=O)CSc1nnc(CCc2ccccc2)n1-c1ccccc1 -9%, O=C(CCCOc1ccccc1)Nc1cccc(C(=O)O)c1 7.6%
